Source: PubChem BioAssay (Tox21)
Results filed as inconclusive are left out. The source made the active and inactive calls. Calls come from the whole dose curve; as a rule, active = well fitted curve in the direction sought with a large enough effect in the repeat runs; inconclusive = weak or mixed curves; inactive = no such curve, though single readings can be large; an effect the other way counts as inactive or inconclusive.

What was measured:
[1] = molecular target: Nuclear receptor subfamily 1 group I member 2 (Homo sapiens) (UniProt O75469); test: CYP3A4 induction through human pregnane X receptor (PXR) by small molecules, qHTS assay (AID 1346984); note: nearly all actives have a fitted effect of over 40% in size
Procedure, shortened: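 DPX-2 reporter cells; 24h cpd, 37C; Luciferin-IPA 3uM final x3h; One-Glo 30 min RT; lumi read.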

[2] = molecular target: Nuclear receptor subfamily 1 group I member 2 (Homo sapiens) (UniProt O75469); test: Human pregnane X receptor (PXR) activation by small molecules, qHTS assay (AID 1346985); note: nearly all actives have a fitted effect of over 40% in size
Procedure, shortened: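 DPX-2 cells (HepG2 co-transfected with a PXR response element and a CYP3A4-promoter luciferase construct) were seeded at 2,000 per well, rested 5 hr at 37C, then exposed to DMSO-dissolved compounds for 24 hr. Activation was read as luciferase luminescence.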

[3] = molecular target: Cytochrome P450 2D6 (Homo sapiens) (UniProt P10635); test: Cytochrome P450 Family 2 Subfamily D Member 6 (CYP2D6) small molecule antagonists: luciferase reporter qHTS assay (AID 1671196); note: nearly all actives have a fitted effect of over 50% in size; note: potency is the fitted concentration of half-maximal effect; for activity change, negative = inhibition: series mostly up to about 120 µM
Chain of Cytochrome P450 2D6 (Homo sapiens) (P10635 whole entry, looked up): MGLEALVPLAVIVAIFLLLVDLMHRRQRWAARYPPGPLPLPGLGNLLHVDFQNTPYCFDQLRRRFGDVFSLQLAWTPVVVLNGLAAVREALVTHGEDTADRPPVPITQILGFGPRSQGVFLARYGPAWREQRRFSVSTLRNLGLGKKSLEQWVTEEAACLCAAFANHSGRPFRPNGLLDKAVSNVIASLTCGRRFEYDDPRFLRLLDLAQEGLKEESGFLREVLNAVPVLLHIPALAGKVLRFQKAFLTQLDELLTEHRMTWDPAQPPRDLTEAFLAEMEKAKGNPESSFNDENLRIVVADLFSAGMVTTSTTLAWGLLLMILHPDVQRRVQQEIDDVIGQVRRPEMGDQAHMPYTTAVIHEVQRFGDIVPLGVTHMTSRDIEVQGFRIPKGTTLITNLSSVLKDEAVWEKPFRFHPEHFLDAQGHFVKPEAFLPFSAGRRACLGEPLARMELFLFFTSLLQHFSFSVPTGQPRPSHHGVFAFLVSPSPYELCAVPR
Procedure, shortened: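 Inhibition of CYP2D6 was gauged by loss of luminescence, since light produced tracks the luciferin generated from a proluciferin substrate. A 10 min room-temperature preincubation preceded 1 h NADPH-supported turnover.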

[4] = molecular target: Cytochrome P450 2C9 (Homo sapiens) (UniProt P11712); test: Cytochrome P450 Family 2 Subfamily C Member 9 (CYP2C9) small molecule antagonists: luciferase reporter qHTS assay (AID 1671198); note: series mostly up to about 120 µM; nearly all actives have a fitted effect of over 50% in size
Chain of Cytochrome P450 2C9 (Homo sapiens) (P11712 whole entry, looked up): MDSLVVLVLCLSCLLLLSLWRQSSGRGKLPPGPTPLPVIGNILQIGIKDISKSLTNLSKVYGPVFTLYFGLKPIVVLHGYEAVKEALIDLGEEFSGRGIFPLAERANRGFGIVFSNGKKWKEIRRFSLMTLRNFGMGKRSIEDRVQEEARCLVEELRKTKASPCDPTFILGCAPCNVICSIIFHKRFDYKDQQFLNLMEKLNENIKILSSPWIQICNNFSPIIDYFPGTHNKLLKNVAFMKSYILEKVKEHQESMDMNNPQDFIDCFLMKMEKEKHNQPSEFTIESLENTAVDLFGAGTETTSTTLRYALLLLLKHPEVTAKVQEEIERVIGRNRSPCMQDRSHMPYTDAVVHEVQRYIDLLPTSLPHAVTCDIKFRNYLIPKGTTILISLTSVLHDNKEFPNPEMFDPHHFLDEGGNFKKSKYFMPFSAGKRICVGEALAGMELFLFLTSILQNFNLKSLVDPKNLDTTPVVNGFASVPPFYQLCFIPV
Procedure, shortened: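 P450-Glo proluciferin substrate with CYP2C9 enzyme; 10 min RT preincubation, then NADPH regeneration 1 h at 37C; luciferin detection reagent 20 min RT, luminescence in relative luminescence units.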

[5] = molecular target: Cytochrome P450 1A2 (Homo sapiens) (UniProt P05177); test: Cytochrome P450 Family 1 Subfamily A Member 2 (CYP1A2) small molecule antagonists: luciferase reporter qHTS assay (AID 1671199); note: nearly all actives have a fitted effect of over 50% in size; note: potency is the fitted concentration of half-maximal effect; for activity change, negative = inhibition: series mostly up to about 120 µM
Chain of Cytochrome P450 1A2 (Homo sapiens) (P05177 whole entry, looked up): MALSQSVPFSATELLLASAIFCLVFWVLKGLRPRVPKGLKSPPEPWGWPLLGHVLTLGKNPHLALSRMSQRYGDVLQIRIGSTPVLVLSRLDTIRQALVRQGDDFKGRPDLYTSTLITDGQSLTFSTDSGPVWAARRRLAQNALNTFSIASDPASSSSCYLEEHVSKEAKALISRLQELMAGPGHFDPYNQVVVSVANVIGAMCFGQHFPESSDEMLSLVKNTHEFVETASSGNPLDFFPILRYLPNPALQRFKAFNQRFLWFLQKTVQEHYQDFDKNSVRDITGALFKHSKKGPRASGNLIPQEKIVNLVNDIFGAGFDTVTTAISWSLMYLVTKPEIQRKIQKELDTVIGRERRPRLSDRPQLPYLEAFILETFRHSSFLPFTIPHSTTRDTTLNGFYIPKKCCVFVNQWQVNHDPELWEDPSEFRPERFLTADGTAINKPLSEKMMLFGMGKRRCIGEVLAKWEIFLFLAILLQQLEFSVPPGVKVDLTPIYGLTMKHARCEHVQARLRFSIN
Procedure, shortened: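 Signal from luciferin formed by CYP1A2 from a proluciferin substrate is read as luminescence, expressed in relative luminescence units. Compounds sit with enzyme 10 min, NADPH-driven reaction runs 1 h, all at room temperature.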

[6] = molecular target: Voltage-gated inwardly rectifying potassium channel KCNH2 (Homo sapiens) (UniProt Q12809); test: Human Ether-a-go-go-Related Gene (hERG) channel small molecule antagonists: fluorescence cell-based qHTS assay (AID 1671200); note: nearly all actives have a fitted effect of over 50% in size; note: potency is the fitted concentration of half-maximal effect;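 for activity change, negative = inhibition: hERG-expressing U2OS cells given a thallium stimulus after FluxOR II dye loading; series mostly up to about 77 µM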
Chain of Voltage-gated inwardly rectifying potassium channel KCNH2 (Homo sapiens) (Q12809 whole entry, looked up): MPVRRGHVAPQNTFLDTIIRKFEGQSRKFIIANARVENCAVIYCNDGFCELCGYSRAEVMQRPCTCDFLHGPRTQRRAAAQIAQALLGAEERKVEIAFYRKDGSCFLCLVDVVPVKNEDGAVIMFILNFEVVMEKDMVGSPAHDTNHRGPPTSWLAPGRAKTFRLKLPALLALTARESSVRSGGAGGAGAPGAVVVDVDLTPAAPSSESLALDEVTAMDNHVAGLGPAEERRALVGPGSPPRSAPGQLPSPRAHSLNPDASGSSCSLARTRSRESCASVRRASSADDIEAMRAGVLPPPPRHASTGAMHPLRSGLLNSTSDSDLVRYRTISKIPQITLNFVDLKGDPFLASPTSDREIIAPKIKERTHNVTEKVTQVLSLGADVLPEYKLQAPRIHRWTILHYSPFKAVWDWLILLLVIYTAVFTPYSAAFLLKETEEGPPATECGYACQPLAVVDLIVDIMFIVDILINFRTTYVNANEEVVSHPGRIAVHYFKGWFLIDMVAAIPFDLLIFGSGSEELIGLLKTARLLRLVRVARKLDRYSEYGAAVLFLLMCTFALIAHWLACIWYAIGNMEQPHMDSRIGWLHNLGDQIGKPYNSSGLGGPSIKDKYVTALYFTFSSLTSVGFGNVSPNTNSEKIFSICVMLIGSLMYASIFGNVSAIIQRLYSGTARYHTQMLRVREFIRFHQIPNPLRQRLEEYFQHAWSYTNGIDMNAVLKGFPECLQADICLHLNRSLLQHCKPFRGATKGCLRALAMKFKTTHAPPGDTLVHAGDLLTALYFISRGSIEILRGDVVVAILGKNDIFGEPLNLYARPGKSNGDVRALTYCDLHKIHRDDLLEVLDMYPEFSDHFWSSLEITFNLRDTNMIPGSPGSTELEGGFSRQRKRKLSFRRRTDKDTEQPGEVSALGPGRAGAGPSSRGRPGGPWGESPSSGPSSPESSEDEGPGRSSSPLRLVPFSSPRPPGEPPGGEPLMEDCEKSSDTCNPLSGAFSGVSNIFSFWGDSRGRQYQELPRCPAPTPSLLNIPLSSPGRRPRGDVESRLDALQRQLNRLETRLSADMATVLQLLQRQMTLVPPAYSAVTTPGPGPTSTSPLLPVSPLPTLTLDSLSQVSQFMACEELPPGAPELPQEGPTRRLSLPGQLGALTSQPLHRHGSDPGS
Procedure, shortened: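 Kinetic two-minute fluorescence traces, sampled at 1 s, were collected following thallium stimulus of U2OS cells (1000 per well) that had been cultured overnight at 37 C and loaded with FluxOR II.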

[7] = molecular target: Cytochrome P450 3A4 (Homo sapiens) (UniProt P08684); test: Cytochrome P450 Family 3 Subfamily A Member 4 (CYP3A4) small molecule antagonists: luciferase reporter qHTS assay (AID 1671201)
Chain of Cytochrome P450 3A4 (Homo sapiens) (P08684 whole entry, looked up): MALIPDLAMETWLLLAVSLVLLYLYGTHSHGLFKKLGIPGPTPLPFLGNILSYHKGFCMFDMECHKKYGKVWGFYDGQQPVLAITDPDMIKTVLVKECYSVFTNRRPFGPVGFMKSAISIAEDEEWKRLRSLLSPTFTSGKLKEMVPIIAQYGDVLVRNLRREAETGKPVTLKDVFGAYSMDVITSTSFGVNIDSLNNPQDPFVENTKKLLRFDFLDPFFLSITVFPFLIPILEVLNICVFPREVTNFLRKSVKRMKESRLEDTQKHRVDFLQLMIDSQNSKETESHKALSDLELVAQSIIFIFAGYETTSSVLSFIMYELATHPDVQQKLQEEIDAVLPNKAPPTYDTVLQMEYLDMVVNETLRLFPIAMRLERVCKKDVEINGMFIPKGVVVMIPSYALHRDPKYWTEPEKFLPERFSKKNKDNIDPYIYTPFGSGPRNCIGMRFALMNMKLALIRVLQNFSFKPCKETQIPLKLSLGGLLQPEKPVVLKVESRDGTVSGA
Procedure, shortened: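 Proluciferin-to-luciferin conversion by CYP3A4, NADPH-regenerated, 1 h RT; luminescence read as RLU. Ketoconazole as control.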

[8] = molecular target: Cytochrome P450 2C19 (Homo sapiens) (UniProt P33261); test: Cytochrome P450 Family 2 Subfamily C Member 19 (CYP2C19) small molecule antagonists: luciferase reporter qHTS assay (AID 1671197); note: nearly all actives have a fitted effect of over 65% in size; note: potency is the fitted concentration of half-maximal effect; for activity change, negative = inhibition: series mostly up to about 120 µM
Chain of Cytochrome P450 2C19 (Homo sapiens) (P33261 whole entry, looked up): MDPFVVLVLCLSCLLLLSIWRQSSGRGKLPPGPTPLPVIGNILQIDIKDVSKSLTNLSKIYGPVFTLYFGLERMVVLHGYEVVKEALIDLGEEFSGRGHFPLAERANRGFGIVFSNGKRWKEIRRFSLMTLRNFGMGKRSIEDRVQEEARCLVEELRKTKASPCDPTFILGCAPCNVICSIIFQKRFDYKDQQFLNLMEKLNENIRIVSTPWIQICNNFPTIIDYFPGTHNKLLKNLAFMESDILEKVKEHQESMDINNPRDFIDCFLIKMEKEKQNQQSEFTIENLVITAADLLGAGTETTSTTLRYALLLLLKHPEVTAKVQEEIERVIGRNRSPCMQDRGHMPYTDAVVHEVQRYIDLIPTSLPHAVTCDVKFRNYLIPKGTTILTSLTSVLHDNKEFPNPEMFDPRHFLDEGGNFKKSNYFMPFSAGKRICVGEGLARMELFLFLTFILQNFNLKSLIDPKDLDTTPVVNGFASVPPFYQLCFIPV
Procedure, shortened: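 P450-Glo CYP2C19 system: enzyme-substrate mix with compound 10 min at room temperature, then NADPH regeneration solution, 1 h at 37C. Proluciferin-to-luciferin conversion detected by luminescence after 20 min with detection reagent; ketoconazole as positive control.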
% is set by controls: 0 for no effect and ±100 for the full control effect.

CN1CCN(C(=O)C2CCCCC2)CC1
inactive: outcome [1] | outcome [2] | Potency [3] | Potency [4] | Potency [5] | Potency [6] | Potency [7]

CNCCc1ccccn1
inactive: outcome [1] | outcome [2] | Potency [3] | Potency [8] | Potency [4] | Potency [5] | Potency [6] | Potency [7]

CN(C)CCc1c[nH]c2ccc(C[C@H]3COC(=O)N3)cc12
inactive: outcome [1] | outcome [2] | Potency [8] | Potency [4] | Potency [5] | Potency [6] | Potency [7]

C[n+]1ccccc1/C=N/O
inactive: outcome [1] | outcome [2] | Potency [3] | Potency [8] | Potency [4] | Potency [5] | Potency [6] | Potency [7]

C[C@]12C=CC(=O)C=C1[C@@H](F)C[C@@H]1[C@@H]2[C@@H](O)C[C@@]2(C)[C@H]1CC[C@]2(O)C(=O)CO
inactive: outcome [1] | outcome [2] | Potency [3] | Potency [8] | Potency [4] | Potency [5] | Potency [6]

CC(C)(C)C(=O)NCCCC(=O)O
inactive: outcome [1] | outcome [2] | Potency [3] | Potency [8] | Potency [4] | Potency [5] | Potency [6] | Potency [7]

COc1cnc(NS(=O)(=O)c2ccc(N)cc2)nc1
inactive: outcome [1] | outcome [2] | Potency [3] | Potency [4] | Potency [5] | Potency [6] | Potency [7]

N[C@H]1C(O)O[C@H](CO)[C@@H](O)[C@@H]1O (stereo not given in full)
active: Potency [3] 30.9 µM
inactive: outcome [1] | outcome [2] | Potency [8] | Potency [4] | Potency [5] | Potency [6] | Potency [7]

NCC1CCC(C(=O)Oc2ccc(CCC(=O)O)cc2)CC1 (stereo not given)
inactive: outcome [1] | outcome [2] | Potency [3] | Potency [8] | Potency [4] | Potency [5] | Potency [6]

Cc1ccc(S(=O)(=O)NC(=O)NN2CC3CCCC3C2)cc1 (stereo not given)
inactive: outcome [1] | outcome [2] | Potency [3] | Potency [8] | Potency [4] | Potency [5] | Potency [7]

CCOc1ccccc1OCCN[C@H](C)Cc1ccc(OC)c(S(N)(=O)=O)c1
inactive: outcome [1] | outcome [2] | Potency [8] | Potency [5]
active: Potency [3] 12.3 µM | Potency [6] 21.3 µM

C[C@@H](CN1CC(=O)NC(=O)C1)N1CC(=O)NC(=O)C1
inactive: outcome [1] | outcome [2] | Potency [3] | Potency [8] | Potency [4] | Potency [5] | Potency [6]

COC(=O)N/N=C/c1c[n+]([O-])c2ccccc2[n+]1[O-]
inactive: outcome [1] | outcome [2] | Potency [8] | Potency [4] | Potency [5] | Potency [7]

CN(C)CCc1c[nH]c2ccc(CS(=O)(=O)N3CCCC3)cc12
inactive: outcome [1] | outcome [2] | Potency [8] | Potency [4] | Potency [5] | Potency [6] | Potency [7]

CN1C(CCl)Nc2cc(Cl)c(S(N)(=O)=O)cc2S1(=O)=O (stereo not given)
inactive: outcome [1] | outcome [2] | Potency [3] | Potency [8] | Potency [4] | Potency [5] | Potency [6]

CCCCCCCCCCCCCCCC(=O)OC
inactive: activity change, negative = inhibition [3] 1.63% [at 23.6 µM] | activity change, negative = inhibition [8] -1.98% [at 23.6 µM] | activity change, negative = inhibition [4] 2.75% [at 23.6 µM] | activity change, negative = inhibition [5] -2.98% [at 23.6 µM] | activity change, negative = inhibition [6] -9.56% [at 15.8 µM] | activity change, negative = inhibition [7] 2.42% [at 23.6 µM]

O=CN1CCCCC1
inactive: Potency [3] | Potency [8] | Potency [4] | Potency [5] | Potency [6]

N=C(N)S(=O)O
inactive: Potency [3] | Potency [8] | Potency [4] | Potency [5] | Potency [6] | Potency [7]

O=C(c1ccccc1)c1cccc(O)c1
inactive: Potency [4] | Potency [6]
active: Potency [3] 64.3 µM | Potency [8] 22.8 µM | Potency [5] 36.2 µM

CCCC(=O)CC
inactive: Potency [3] | Potency [4]
active: Potency [8] 41.2 µM | Potency [5] 20.6 µM

CCCCCCCCOCCC#N
inactive: Potency [3] | Potency [8] | Potency [4] | Potency [5] | Potency [6] | Potency [7]

C/C=C(\C)C=O
active: Potency [5] 63.6 µM
inactive: Potency [3] | Potency [8] | Potency [4] | Potency [6] | Potency [7]

CC/C=C\CCCCCCCCCCOC(C)=O
inactive: Potency [3] | Potency [8] | Potency [4] | Potency [5] | Potency [6] | Potency [7]

CCCC(=O)OC
inactive: Potency [3] | Potency [8] | Potency [4] | Potency [5]

CC1(C)CC(N)CC(C)(C)N1
inactive: Potency [3] | Potency [8] | Potency [4] | Potency [5] | Potency [6] | Potency [7]

CCN1CCN(C(=O)N[C@@H](C(=O)N[C@@H]2C(=O)N3[C@@H]2SC(C)(C)[C@H]3C(=O)O)c2ccccc2)C(=O)C1=O
inactive: Potency [3] | Potency [8] | Potency [4] | Potency [5]

Cc1nc2ccc(Cl)cc2[nH]1
active: Potency [3] 31.7 µM | Potency [8] 39.8 µM | Potency [5] 2.82 µM
inactive: Potency [4] | Potency [6]

CCOC(=O)COc1ccc2c(C)c(CCN(CC)CC)c(=O)oc2c1Cl
inactive: outcome [1] | outcome [2] | Potency [4] | Potency [5] | Potency [7]

CCCCCCCCCCCC(C)=O
inactive: Potency [3] | Potency [8] | Potency [4] | Potency [5] | Potency [6]

CCCC(C)C(O)CC (stereo not given)
inactive: Potency [3] | Potency [8] | Potency [4] | Potency [5] | Potency [6]
